The supplement of paper PMC11577813, “Eurasian spruce bark beetle detects lanierone using a highly expressed specialist odorant receptor, present in several functional sensillum types” (BMC Biology, 2024)
± gives the standard deviation of the averaged measurements.

System: lanierone-responsive B-neuron OSN class (ItypOR36)
Assay: net action potential response of lanierone B-neuron (blank-subtracted) (spikes/s (Hz)); higher = stronger excitation
Conditions: 10 µg on filter paper, neuron: B neuron (small spike amplitude)
Method: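 Single sensillum recordings from antennal olfactory sensilla of live adult Ips typographus. Each compound was 10 µg in paraffin oil, delivered as a 0.5 s puff. Net response = spikes in the first 0.5 s of response minus the 0.5 s pre-stimulus count, doubled to give Hz, with blank response subtracted. Values are for the small-spike lanierone-responsive B-neuron (putatively expressing ItypOR36), recorded in sensilla co-housing the A-neuron class; N = 1-4, averaged.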

[1] = co-localized A-neuron class: (4S)-cis-verbenol
[2] = co-localized A-neuron class: (5S,7S)-trans-conophthorin
[3] = co-localized A-neuron class: (+)-isopinocamphone
[4] = co-localized A-neuron class: (+)-trans-4-thujanol
[5] = co-localized A-neuron class: ipsdienol
[6] = co-localized A-neuron class: myrcene
[7] = co-localized A-neuron class: p-cymene

For `C[C@H]1C(=O)C[C@H]2C[C@@H]1C2(C)C` [(-)-Pinocamphone], which “net action potential response” value [1] is on record?
Its value is -2 ± 2.

And the “net action potential response” value [2]?
The value was -4 ± 8.7.

What about the “net action potential response” value [3] of the same compound?
Its value is -1.33 ± 1.1.

And the “net action potential response” value [4]?
The value was 1 ± 3.8.

And the “net action potential response” value [5]?
The value was 0 ± 6.

And the “net action potential response” value [6]?
Its value is 4.

What about the “net action potential response” value [7] of the same compound?
Its value is -2 ± 3.5.

With `C=Cc1ccccc1` [Styrene] as the compound, how does the “net action potential response” value [1] read?
The value was -6 ± 8.7.

What about the “net action potential response” value [2] of the same compound?
Its value is -1.33 ± 1.1.

What about the “net action potential response” value [3] of the same compound?
The value was -4.67 ± 4.6.

And the “net action potential response” value [4]?
Its value is -0.5 ± 6.6.

What about the “net action potential response” value [5] of the same compound?
Its value is -1.33 ± 4.6.

And the “net action potential response” value [6]?
The value was 4.

And the “net action potential response” value [7]?
Its value is -6 ± 2.8.

`CC(C)=CCC/C(C)=C/C=O` [Citral (E/Z mix)] was tested. Which “net action potential response” value [1] did it give?
The value was -1.33 ± 4.6.

What about the “net action potential response” value [2] of the same compound?
Its value is -3.33 ± 4.2.

And the “net action potential response” value [3]?
Its value is 1.33 ± 4.2.

What about the “net action potential response” value [4] of the same compound?
The value was 2 ± 8.2.

What about the “net action potential response” value [5] of the same compound?
Its value is -5.33 ± 7.6.

And the “net action potential response” value [6]?
Its value is 0.

What about the “net action potential response” value [7] of the same compound?
Its value is -0.667 ± 4.2.

With `CC1=CC(=O)[C@@H]2C[C@H]1C2(C)C` [(-)-Verbenone] as the compound, how does the “net action potential response” value [1] read?
Its value is 1.33 ± 6.4.

What about the “net action potential response” value [2] of the same compound?
Its value is -0.667 ± 1.1.

What about the “net action potential response” value [3] of the same compound?
The value was -4.67 ± 6.1.

And the “net action potential response” value [4]?
Its value is 4 ± 6.7.

What about the “net action potential response” value [5] of the same compound?
The value was 2 ± 4.

What about the “net action potential response” value [6] of the same compound?
Its value is 6.

What about the “net action potential response” value [7] of the same compound?
Its value is 2 ± 2.

Which “net action potential response” value [1] does the source give for `C[C@]12CCC[C@](C)(OC1)O2` (racemic) [(±)-Frontalin] here?
The value was -1.33 ± 8.1.

And the “net action potential response” value [2]?
The value was -2 ± 2.

And the “net action potential response” value [3]?
The value was 0 ± 7.2.

What about the “net action potential response” value [4] of the same compound?
Its value is 0.5 ± 4.1.

What about the “net action potential response” value [5] of the same compound?
The value was 0 ± 4.

What about the “net action potential response” value [6] of the same compound?
Its value is 0.

What about the “net action potential response” value [7] of the same compound?
The value was -4 ± 4.

For `CC1(C)C2CC=C(CO)C1C2` (racemic) [(±)-Myrtenol], which “net action potential response” value [1] is on record?
The value was -0.667 ± 3.1.

What about the “net action potential response” value [2] of the same compound?
Its value is 2.5 ± 6.

What about the “net action potential response” value [3] of the same compound?
Its value is -1.33 ± 3.1.

What about the “net action potential response” value [4] of the same compound?
The value was 0 ± 2.3.

What about the “net action potential response” value [5] of the same compound?
The value was -2 ± 14.

And the “net action potential response” value [6]?
Its value is -6.

What about the “net action potential response” value [7] of the same compound?
Its value is 0 ± 2.
